Test systems include NCI-H23 lung; NCI-H226 lung; NCI-H322M lung; HOP-62 NSCLC; NCI-H460 lung; HOP-92 NSCLC; NCI-H522 lung; A549/ATCC NSCLC; 786-0 renal; COLO 205 colon.
Holding throughout (assay): NCI-60 one-dose screen, 48 h (100 = growth as untreated, 0 = no growth, -100 = all killed)
What all share (conditions): 10 µM unless noted

These results are taken from PubChem BioAssay (NCI).

Compounds without any hit were thinned out: in the full panel of roughly 83,000, 20% have a hit.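 Results are percent growth after 48 hours of single-concentration exposure. 100 means growth as in untreated cells, lower positive values show inhibition; negative values down to -100 show cell death.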 Values without a mark were called inactive. Calls of active or inactive are those of the source. The calls were made as follows: active = growth percent below 10; inactive = the rest.

As for `CCOC(=O)C1C(=O)C=C(c2ccc(OC)cc2)CC1c1sc(N(C)Cc2ccccc2)nc1Cl` (stereo not given), the growth is 77.7% in the assay on NCI-H23 lung; 82.6% in the assay with NCI-H226 lung; 76.1% with NCI-H322M lung; 81.6% in the assay on HOP-62 NSCLC; 82.8% with NCI-H460 lung; 29.8% in the assay with HOP-92 NSCLC. Besides, the growth with NCI-H522 lung is 68.7%; in the assay on A549/ATCC NSCLC, 82%; with 786-0 renal it was 84.6%; in the assay with COLO 205 colon, 108%.
Turning to `S=C1CC(=S)NC(=S)N1`, the growth in the assay with NCI-H23 lung was 103%; in the assay on NCI-H226 lung, 103%; in the assay with NCI-H322M lung, 124%; in the assay on HOP-62 NSCLC, 104%; with NCI-H460 lung it was 102%; with HOP-92 NSCLC it was 102%. In addition, the growth with NCI-H522 lung is 101%; with A549/ATCC NSCLC it was 111%; in the assay on 786-0 renal, 106%; in the assay with COLO 205 colon, 100%.
As to `O=S(=O)(NCCCNc1nccc(-n2ccc3cccnc32)n1)c1cccc(C(F)(F)F)c1`, the growth with NCI-H23 lung was 108%; in the assay with NCI-H226 lung, 104%; with NCI-H322M lung, 106%; in the assay with HOP-62 NSCLC, 112%; in the assay with NCI-H460 lung, 104%; in the assay with HOP-92 NSCLC, 106%. For the same molecule, the growth is 98.1% in the assay on NCI-H522 lung, 101% in the assay on A549/ATCC NSCLC, 102% with 786-0 renal and 108% in the assay on COLO 205 colon.
For `OC(c1cc2cc(Br)ccc2c2cc(Br)ccc12)C1CCCCN1` (stereo not given), the growth was -75.4% (active) in the assay with NCI-H23 lung; -70.1% (active) in the assay on NCI-H226 lung; -84.9% (active) in the assay with NCI-H322M lung; -84.1% (active) with HOP-62 NSCLC; -71.7% (active) in the assay on NCI-H460 lung; -88.9% (active) with HOP-92 NSCLC. Further, the growth in the assay with NCI-H522 lung is -86.1% (active); with A549/ATCC NSCLC, -81.3% (active); with 786-0 renal, -41.6% (active); with COLO 205 colon, -89.9% (active).
As for `COc1cc(-c2nn(-c3cccc(NC(=O)Nc4ccc(Cl)c(C(F)(F)F)c4)c3)cc2-c2ccncc2)ccc1Cl`, the growth is 5.69% (active) in the assay with NCI-H23 lung; 12.1% in the assay on NCI-H226 lung; 32.3% in the assay with NCI-H322M lung; 5.4% (active) with HOP-62 NSCLC; 1.7% (active) in the assay with NCI-H460 lung; -37.5% (active) in the assay with HOP-92 NSCLC. For the same molecule, the growth is -13.9% (active) in the assay on NCI-H522 lung, -10.4% (active) with A549/ATCC NSCLC, 15.1% with 786-0 renal and -91.6% (active) in the assay on COLO 205 colon.
With `C=C[C@@H]1C[C@H](O)Cc2c(C)cc(C)cc2N1`, the growth was 97.6% with NCI-H23 lung; 104% with NCI-H226 lung; 117% in the assay on NCI-H322M lung; 91.5% with HOP-62 NSCLC; 102% with NCI-H460 lung; 75.1% in the assay with HOP-92 NSCLC. The growth with NCI-H522 lung was 101%; with A549/ATCC NSCLC it was 98.3%; in the assay with 786-0 renal it was 98.8%; with COLO 205 colon, 106%.
Consider `NC(=O)CCCN1C/C(=C\c2ccccc2)C(=O)c2ccccc21`, for which the growth with NCI-H23 lung is 95.6%; in the assay on NCI-H226 lung, 86.4%; in the assay on NCI-H322M lung, 88.2%; with HOP-62 NSCLC it was 88.8%; in the assay on NCI-H460 lung, 111%; with HOP-92 NSCLC, 84.4%. In addition, the growth was 80.4% in the assay with NCI-H522 lung, 95.1% with A549/ATCC NSCLC, 96.6% in the assay with 786-0 renal and 105% with COLO 205 colon.
On to `NC1=NN(O)C2=CC([N+](=O)[O-])C=CC2=N1` (stereo not given), for which the growth was 97% in the assay on NCI-H23 lung; 110% in the assay with NCI-H226 lung; 113% with NCI-H322M lung; 98.9% with HOP-62 NSCLC; 110% with NCI-H460 lung; 94.1% in the assay with HOP-92 NSCLC. The growth was 94.2% in the assay on NCI-H522 lung, 110% with A549/ATCC NSCLC, 103% with 786-0 renal and 111% in the assay on COLO 205 colon.
For `COc1ccc(-c2ccc(C)n2-c2ccc(-c3nc4ccccc4s3)cc2)cc1`, the growth is 81.4% with NCI-H23 lung; 85.2% in the assay with NCI-H226 lung; 98.2% in the assay with NCI-H322M lung; 87.6% with HOP-62 NSCLC; 88.8% with NCI-H460 lung; 86.2% with HOP-92 NSCLC. The growth in the assay on NCI-H522 lung is 89.4%; with A549/ATCC NSCLC it was 85.6%; in the assay with 786-0 renal, 100%; in the assay on COLO 205 colon, 94%.
On to `Clc1ccccc1-c1nc2ccccc2[nH]1`, for which the growth was 90% in the assay on NCI-H23 lung; 120% with NCI-H226 lung; 152% in the assay with NCI-H322M lung; 92% in the assay with HOP-62 NSCLC; 104% in the assay with NCI-H460 lung; 92.4% in the assay with HOP-92 NSCLC. Also, the growth with NCI-H522 lung is 87.9%; with A549/ATCC NSCLC it was 105%; in the assay with 786-0 renal, 46.3%; with COLO 205 colon, 112%.
For `COc1cccc(-c2nc3sccn3c2-c2ccnc(NCCCNS(=O)(=O)c3ccc(C(F)(F)F)cc3)c2)c1`, the growth in the assay on NCI-H23 lung is 70.4%; with NCI-H226 lung it was 59.4%; with NCI-H322M lung, 79.4%; in the assay with HOP-62 NSCLC it was 91.3%; in the assay on NCI-H460 lung it was 52.4%; with HOP-92 NSCLC it was 68.9%. Further, the growth was 68.4% in the assay with NCI-H522 lung, 44.1% in the assay on A549/ATCC NSCLC, 58.6% in the assay on 786-0 renal and 70.2% with COLO 205 colon.
`O=C1/C(=C/c2ccc(Cl)cc2)CN(C(=O)CCN2CCC(=NO)CC2)C/C1=C\c1ccc(Cl)cc1`: the growth with NCI-H23 lung was -57% (active); in the assay with NCI-H226 lung, -20.5% (active); in the assay on NCI-H322M lung, -75% (active); in the assay on HOP-62 NSCLC it was -80.1% (active); in the assay with NCI-H460 lung it was -67% (active); with HOP-92 NSCLC it was -39.1% (active). For the same molecule, the growth is -92.1% (active) in the assay with NCI-H522 lung, 2.34% (active) with A549/ATCC NSCLC, -76.9% (active) with 786-0 renal and -83.9% (active) in the assay on COLO 205 colon.
Take `CN(C)c1nc2c(N)ncnc2n1C1OC(CO)C(O)C1O` (stereo not given): the growth in the assay on NCI-H23 lung is 110%; in the assay on NCI-H226 lung, 104%; with NCI-H322M lung, 122%; in the assay on HOP-62 NSCLC it was 103%; in the assay on NCI-H460 lung, 121%; with HOP-92 NSCLC, 98.1%. Moreover, the growth was 108% in the assay with NCI-H522 lung, 106% with A549/ATCC NSCLC, 99.2% in the assay with 786-0 renal and 108% in the assay with COLO 205 colon.
Take `COc1cc([N+](=O)[O-])c2ncccc2c1O`: the growth was -9.28% (active) in the assay with NCI-H23 lung; 5.16% (active) with NCI-H226 lung; 2.58% (active) with NCI-H322M lung; 5.92% (active) in the assay with HOP-62 NSCLC; 2.09% (active) in the assay with NCI-H460 lung; 79.4% in the assay with HOP-92 NSCLC. The growth with NCI-H522 lung was 42.5%; with A549/ATCC NSCLC, -16.5% (active); with 786-0 renal, 108%; in the assay with COLO 205 colon it was -67.8% (active).
